Compound activity as filed in PubChem BioAssay.
TDP1 block: qHTS Assay for Inhibitors of Tyrosyl-DNA Phosphodiesterase (TDP1). Tyrosyl-DNA phosphodiesterase 1 (Homo sapiens), Q9NUW8. recombinant TDP1, AlphaScreen DNA substrate cleavage. Potency, µM (series often up to 130 µM), for the others: top-dose activity change, negative = inhibition, most hits filed as inhibitors. 0.28% of 350,000 active. AID 485290, 2010; further: potency means the concentration at half of the fitted maximal effect; on the % scale 0 is the no-effect control and ±100 the full control effect; nearly all actives have a fitted effect of over 40% in size
Target sequence (Q9NUW8 whole entry, looked up): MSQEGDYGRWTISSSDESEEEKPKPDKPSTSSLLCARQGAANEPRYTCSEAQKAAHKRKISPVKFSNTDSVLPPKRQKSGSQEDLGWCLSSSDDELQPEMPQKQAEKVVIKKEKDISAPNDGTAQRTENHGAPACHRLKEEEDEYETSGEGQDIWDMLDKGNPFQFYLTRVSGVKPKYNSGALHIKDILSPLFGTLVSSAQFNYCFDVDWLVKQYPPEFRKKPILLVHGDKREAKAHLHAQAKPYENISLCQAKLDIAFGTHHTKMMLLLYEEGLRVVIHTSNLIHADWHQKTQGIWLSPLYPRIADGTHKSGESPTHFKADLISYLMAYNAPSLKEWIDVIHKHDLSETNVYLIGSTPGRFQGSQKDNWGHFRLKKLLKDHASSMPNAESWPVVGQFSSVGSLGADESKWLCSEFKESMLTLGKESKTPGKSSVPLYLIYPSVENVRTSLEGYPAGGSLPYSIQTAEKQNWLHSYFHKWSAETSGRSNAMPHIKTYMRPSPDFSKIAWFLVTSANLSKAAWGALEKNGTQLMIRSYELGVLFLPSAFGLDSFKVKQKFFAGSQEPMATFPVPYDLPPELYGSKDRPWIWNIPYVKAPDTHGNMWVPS
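Enzyme-compound mixtures sat 15 min at room temperature, followed by a 5 min reaction with 15 nM final substrate and 10 min with AlphaScreen beads. Recombinant human Tdp1 was used at 1 nM final.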
DT40 TDP1 no CPT: qHTS for Inhibitors of human tyrosyl-DNA phosphodiesterase 1 (TDP1): qHTS in cells in absence of CPT; DT40 Tdp1-/- hTDP1 cells, no CPT, ATP luminescence, 48 h; AID 686978, 2013; Potency, µM (series often up to 46.2 µM), for the others: at the top dose activity change, negative = growth inhibition, most hits filed as inhibitors; 15% of 420,000 active; further: potency means the concentration at half of the fitted maximal effect; on the % scale 0 is the no-effect control and ±100 the full control effect; nearly all actives have a fitted effect of over 55% in size
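Readout: luminescence from CellTiter-Glo after 30 min in the dark at RT. Cells: DT40 Tdp1-/- with stable hTDP1, 400/well. Exposure: compounds alone, ≥48 hr, 37 °C.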
TDP1 cell CPT: qHTS for Inhibitors of human tyrosyl-DNA phosphodiesterase 1 (TDP1): qHTS in cells in presence of CPT. chicken DT40 Tdp1-/-;hTDP1 cells + 20 nM CPT, ATP luminescence, 48 h. Potency, µM (doses to about 46.2 µM), inactives show at the highest dose activity change, negative = growth inhibition, actives largely listed as inhibitors. 12% of 420,000 active; further: potency means the concentration at half of the fitted maximal effect; on the % scale 0 is the no-effect control and ±100 the full control effect; nearly all actives have a fitted effect of over 55% in size
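Cell growth measured by CellTiter-Glo luminescence after a minimum 48 h, 37 C compound exposure with 20 nM CPT in Tdp1-knockout DT40 cells stably expressing hTDP1, seeded 400/well; qHTS titration format.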
miR-21 act: qHTS Assay for Modulators of miRNAs and/orActivators of miR-21 | HeLa miR-21 FLuc reporter, luciferase, 48 h | Potency, µM (titrated, usually from 38.3 µM), for inactives: at the top dose activity change, positive = activation, hits mostly activators | 340,000 tested, under 10 active;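 further: % of control where 0% means no effect; miR-21 action dims this reporter so a rising signal means less miR-21 action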
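Compounds were titrated across several concentrations (up to approximately 40 uM) and incubated 48 hours with HeLa miR-21-FLuc reporter cells (miR-21 target sequence downstream of FLuc, endogenous miR-21). Readout was firefly luciferase luminescence after lytic detection reagent.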
uPA surface inh: qHTS for Inhibitors of Cell Surface uPA Generation; Potency, µM (highest dose often 38.3 µM), for the others: at the top dose activity change, negative = inhibition, most hits filed as inhibitors; cell surface uPA generation assay, qHTS; 0.31% of 330,000 active; active means well fitted inhibition curve with a large enough effect; inconclusive means small, poorly fitted or top-dose-only effect; inactive means no such curve, though single readings can be large or run the other way; tested in mouse RAW 264.7 cells; further: potency means the concentration at half of the fitted maximal effect; on the % scale 0 is the no-effect control and ±100 the full control effect; nearly all actives have a fitted effect of over 55% in size
Numbers without * were called inactive; ? = inconclusive; / = no result given; ! = not confirmed by another sample; [ ] = dose if it differs, or a comment. In the library only some 16% were active in any assay of this set; here they are far more common. Unless noted, the call rests on the fitted dose curve; in most records, active means well fitted curve in the direction sought with a large enough effect; inconclusive means small, poorly fitted or top-dose-only effect, or another doubt; inactive means no such curve, though single readings can be large; an effect the other way counts as inactive or inconclusive.

SMILES	TDP1 block	DT40 TDP1 no CPT	TDP1 cell CPT	miR-21 act	uPA surface inh
O=[N+]([O-])c1cccc(NP(=O)(N2CC2)N2CC2)c1	/	6.51µM*	2.06µM*	/	-10.1%
Cn1c(O)c(Cc2cccc(Cl)c2Cl)c(=O)n(C)c1=O	/	10.8%	-6.7%	2.8%	-15.1%
Cc1ccc(-n2c(O)c(C=Nc3ccc(Br)cn3)c(=O)[nH]c2=O)cc1	-2.4%	-4.5%	8.2%	-1.4%	1.6%
CCCC1=Nc2cc(C(=O)NCCCN(CC)CC)ccc2Sc2ccccc21	0.0%	29.1µM*	?	7.3%	/
CCCCn1c(=O)c(C(=O)NCc2ccccc2)c(O)c2ccccc21	/	16.4µM*	?	1.4%	7.1%
CCN(CC)S(=O)(=O)c1cc(NC(=O)C(C)N2CC=C(c3ccccc3)CC2)ccc1C (stereo unspecified)	0.0%	6.51µM*	8.2µM*	22.7%	-16.2%
CCN(CC)c1ccc(NC(=O)c2cccc(C)c2)cc1S(=O)(=O)Nc1ccccc1OC	-1.2%	23.1µM*	16.4µM*	-0.3%	7.5%
COc1ccccc1Sc1ccccc1CC(C)N (stereo unspecified)	5.6%	18.4µM*	14.6µM*	1.2%	1.2%
CC(N)Cc1ccccc1Sc1ccc(O)cc1 (stereo unspecified)	2.0%	/	/	0.2%	/
N#CC1c2ccccc2-n2nncc2CN1S(=O)(=O)c1ccccc1 (stereo unspecified)	/	-1.1%	-1.5%	/	14.2%
CC(C)COC(=O)N1Cc2ccccc2-n2nncc2C1	/	-23.5%	-3.2%	/	/
CS(=O)(=O)c1ccc(C2=C(CNC(=O)c3ccc([N+](=O)[O-])cc3)[C@H]3CC[C@@H](C2)N3CCOc2ccccc2)cc1	/	14.6µM*	?	/	/
CC(=O)c1ccc(-c2cccc(-c3nc4ccccn4c3NC3CCCCC3)c2)cc1	6.8%	14.6µM*	23.1µM*	/	?
ON1C2CCCCC2N(O)C1c1ccccc1F (stereo unspecified)	-5.2%	2.5%	-8.5%	-5.0%	3.8%
COCCCNC(=O)c1c(NC(=O)c2ccco2)n(Cc2ccccc2)c2nc3ccccc3nc12	4.7%	25.9µM*	?	-0.3%	-15.8%
O=C(NCC1=C(c2cccc3ccccc23)C[C@@H]2CC[C@H]1N2Cc1ccco1)c1ccc([N+](=O)[O-])cc1	/	18.4µM*	20.6µM*	/	/
CC(C)CCOP(=O)(c1ccc(N(C)C)cc1)C(O)c1ccc(Cl)cc1Cl (stereo unspecified)	/	20.6µM*	16.4µM*	27.7%	1.5%
CCCCCCCCCOc1ccc2[nH]cc(CCN)c2c1	11.0%	8.2µM*	7.31µM*	?	/
Cc1cc([N+](=O)[O-])c2ccccc2[n+]1[O-]	/	0.0517µM*	0.0461µM*	?	?
C#CCOCOCC#CCN(CC)CC	-5.9%	-10.9%	0.3%	-3.0%	13.7%
C=CCn1c(O)c(C(CC)=NCCCO)c(=O)[nH]c1=O	3.2%	8.2µM*	-5.9%	-2.4%	-3.1%
CCc1ccccc1NC(=O)CNCc1ccccc1	5.1%	-3.5%	13.2%	-9.5%	-5.1%
CCOC(=O)c1cnc(SCc2ccc(Cl)c(Cl)c2)nc1N1CC1	/	0.82µM*	0.581µM*	/	-7.6%
COC(=O)C(O)(c1ccc(NC(=S)NC(=O)c2ccccc2)cc1)C(F)(F)F (stereo unspecified)	8.8%	-17.3%	-17.9%	-20.8%	-5.7%
CCCCn1c(=O)c(C(=O)Nc2nnc(C(C)C)s2)c(O)c2ccccc21	-2.5%	/	/	4.8%	/
SMILES	TDP1 block	DT40 TDP1 no CPT	TDP1 cell CPT	miR-21 act	uPA surface inh
COc1cccc(OC)c1CN1CCCC(C(=O)c2cccc(Cl)c2)C1 (stereo unspecified)	/	?	18.4µM*	26.8%	9.0%
Cn1c(=O)oc2cc(NC(=O)CCl)ccc21	6.2%	23.1µM*	13µM*	?	?
O=C(OCc1ccccc1)N1CCC2CC1c1cc(N3Cc4ccccc4-n4nncc4C3)ccc12 (stereo unspecified)	/	5.8µM*	7.31µM*	/	/
CC1=[N+]([O-])C2(N)CCc3nonc3C2(O)C1 (stereo unspecified)	0.0%	-4.3%	-0.5%	0.2%	-0.1%
CCCCCCCCn1sccc1=O	0.4%	1.16µM*	0.731µM*	/	?
NC(=O)c1cn(C2OC(CO)C(O)C2O)c2ncnc(N)c12 (stereo unspecified)	0.0%	0.0164µM*	0.0082µM*	28.5%	-11.8%
C[C@H](CCC(=O)O)[C@H]1CC[C@@H]2[C@@H]3[C@@H](O)C[C@H]4C[C@@H](O)CC[C@@]4(C)[C@H]3CC[C@@]21C	11.8%[21 µM]	/	/	/	/
CC(=O)Oc1ccc2c3c1O[C@H]1[C@@H](OC(C)=O)C=C[C@H]4[C@@H](C2)N(C)CC[C@@]341	/	?	-28.4%[92.5 µM]	/	/
COc1ccc(-c2oc3cc(OC)ccc3c(=O)c2O)cc1	5.7%[56.1 µM]	11.9µM*	11.9µM*	/	/
COc1ccc(N2CCN(CCCNC(=O)c3cnn(-c4ccc(F)cc4)c3-n3cccc3)CC2)cc1	2.8%	/	/	?	/
COc1cc(CC(C)N)c(OC)cc1Br (stereo unspecified)	/	28.3µM*	?	/	/
CC(C)c1ccc(Cc2cn3cc(-c4cc5ccccc5oc4=O)nc3s2)cc1	-1.1%	0.184µM*	0.259µM*	-0.3%	/
CC(C)CCNC(=O)CNC(=O)[C@@H](C)NC(=O)[C@@H](N)Cc1ccc(O)cc1	8.9%	/	/	/	/
CCOc1ccccc1Nc1nc(-c2sc(NC(=O)c3ccco3)nc2C)cs1	5.9%	14.6µM*	14.6µM*	23.6%	?
O=P(CCl)(Nc1ccccc1)C(Cl)(Cl)Cl (stereo unspecified)	3.0%	14.6%	21.7%	1.4%	3.7%
COc1ccc(/C=C2\C(=O)NC(=S)N(C)C2=O)cc1C	/	-1.7%	2.0%	1.7%	-3.0%
CCOC(=O)C1(CCOc2ccccc2)CCN(Cc2ccccc2OC)CC1	/	14.6µM*	16.4µM*	17.5%	4.2%
COc1cccc(C)c1NC1=NCCO1	/	-21.6%	-8.9%	/	/
CC(C)C[C@H]1CN([C@@H](CC(C)C)CN2CCCC2CN2C(=S)NC[C@@H]2Cc2ccc(O)cc2)C(=S)N1CC1CCCCC1 (stereo partly specified)	/	?	?	/	31.6%
CNc1ccc2oc(C[C@H]3O[C@@]4(CC[C@H]3C)O[C@H]([C@H](C)C(=O)c3ccc[nH]3)[C@H](C)C[C@H]4C)nc2c1C(=O)O	16.9%	0.184µM*	0.0259µM*	?	?
